Experimental data as given in PubChem BioAssay (EPA / NIEHS).
Where a structure was tested more than once in an assay, its records may differ in their call. Activity calls are given as the source filed them. Rule for the calls: active = hit-call score of the fitted dose curve at least 0.9, where 1 is the maximum; inactive = score below 0.9.

Legend:
[1] = target: Transcription factor E2F1 (Homo sapiens) (UniProt Q01094); test: ATG_E2F_CIS: Attagene CIS-FACTORIAL HepG2 Assay for human E2F Transcription Factor 1 (AID 2282935); details: HepG2 Attagene cis-reporter, E2F reporter RNA transcripts; actives raise or lower the signal
Summary of the method: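 Endogenous E2F1 activity read through cis-promoter reporter units transfected into HepG2. After 24 h compound treatment, reporter mRNA measured by RT-PCR, HpaI digestion and capillary electrophoresis. Bidirectional fit versus DMSO.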

[2] = ATG_E_Box_CIS: Attagene CIS-FACTORIAL HepG2 Assay for human Enhancer Box (E-box) (AID 2282936); details: HepG2 E-box cis-reporter transcription, actives raise or lower the signal
Summary of the method: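 HepG2 cells transiently transfected with multiplexed cis-element reporter units, dosed 24 h; reporter mRNA quantified by RT-PCR, 6-FAM labelling, HpaI digestion and capillary electrophoresis. E-box (USF1) signal fitted bidirectionally vs DMSO.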

[3] = ATG_M_61_CIS: Attagene CIS-FACTORIAL HepG2 Assay for M61 Transcription Factor (Internal Marker) (AID 2282937); details: HepG2 Attagene CIS-FACTORIAL M61 internal marker reporter; actives raise or lower the signal
Summary of the method: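 Transfect HepG2 with MRTUs; dose 24 h; isolate RNA; reverse-transcribe with DNase I treatment; PCR-amplify, FAM-label and cut with HpaI for 2 h at 37 C; resolve by CE. Bidirectional fitting against DMSO.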

[4] = ATG_EGR_CIS: Attagene CIS-FACTORIAL HepG2 Assay for human Early Growth Response 1 (EGR1) (AID 2282938); details: HepG2 Attagene CIS-FACTORIAL EGR reporter mRNA; actives raise or lower the signal
Summary of the method: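 After a 24 h treatment of transiently transfected HepG2 cells, total RNA was reverse-transcribed and reporter sequences PCR-amplified, labelled and run on capillary electrophoresis. Reporters sit under cis-regulatory promoters sensing endogenous factors.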

[5] = ATG_M_19_CIS: Attagene CIS-FACTORIAL HepG2 Assay for M19 Transcription Factor (Internal Marker) (AID 2282939); details: HepG2 Attagene CIS-FACTORIAL M19 internal marker reporter; actives raise or lower the signal
Summary of the method: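 HepG2, MRTU transient transfection, 24 h dosing. Total RNA → RT-PCR → 6-FAM primer extension → HpaI digest → CE fluorescence. Bidirectional curve fit, DMSO negative control.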

[6] = ATG_Ets_CIS: Attagene CIS-FACTORIAL HepG2 Assay for human Erythroblast Transformation Specific (ETS) (AID 2282941); details: HepG2 ETS cis-reporter transcription, actives raise or lower the signal
Summary of the method: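 HepG2 cells transfected with multiple cis-regulated reporter units measuring endogenous ETS-driven transcription, 24 h after dosing. Reporter mRNA quantified by RT-PCR with capillary electrophoresis; bidirectional fit relative to DMSO.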

[7] = target: Hepatocyte nuclear factor 3-beta (Homo sapiens) (UniProt Q9Y261); test: ATG_FoxA2_CIS: Attagene CIS-FACTORIAL HepG2 Assay for human Forkhead box A2 (FOXA2) (AID 2282942); details: HepG2 cis-reporter transcription factor activity, 24 h; actives raise or lower the signal
Summary of the method: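 24 h dosing of HepG2 bearing cis-reporter constructs; mRNA readout by RT-PCR/CE fluorescence; bidirectional fit, DMSO baseline.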

[8] = ATG_FoxO_CIS: Attagene CIS-FACTORIAL HepG2 Assay for human Forkhead box O (FoxO) (AID 2282943); details: HepG2 Attagene cis-reporter, FoxO element, mRNA; actives raise or lower the signal
Summary of the method: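 HepG2 cells transiently transfected with cis-element-driven reporter units report endogenous FoxO activity. After 24 h chemical exposure, reporter mRNA quantified by RT-PCR, fluorescent labeling, HpaI digestion and capillary electrophoresis; bidirectional fit versus DMSO.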

[9] = ATG_GATA_CIS: Attagene CIS-FACTORIAL HepG2 Assay for human GATA Binding Protein (AID 2282944); details: HepG2 GATA cis-element reporter, Attagene multiplex mRNA; actives raise or lower the signal
Summary of the method: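 Cells: HepG2, transiently transfected with cis-regulated reporter transcription units. Exposure: 24 h. Detection: RT-PCR plus capillary electrophoresis of FAM-labeled fragments. Analysis: bidirectional, DMSO as baseline.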

[10] = ATG_GLI_CIS: Attagene CIS-FACTORIAL HepG2 Assay for human Zinc Finger Protein GLI1 (AID 2282945); details: HepG2, Attagene cis-factorial reporter mRNA, GLI element; actives raise or lower the signal
Summary of the method: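 Transiently transfected HepG2 cells report endogenous transcription factor activity via cis-element-driven reporter units. After 24 h compound exposure, reporter mRNA was measured by RT-PCR with capillary electrophoresis; bidirectional fitting against DMSO baseline.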

[11] = ATG_ISRE_CIS: Attagene CIS-FACTORIAL HepG2 Assay for human Interferon Regulatory Factor 1 (IRF1) binding to an Interferon-Stimulated Response Element (ISRE) (AID 2282948); details: HepG2 ISRE cis-reporter (Attagene), mRNA transcription readout; actives raise or lower the signal
Summary of the method: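 Transiently transfected HepG2 cells carrying cis-element reporter units, dosed 24 hours. Reporter mRNA quantified by RT-PCR, fluorescent primer extension, HpaI digestion and capillary electrophoresis. Bidirectional fitting relative to DMSO.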

[12] = ATG_M_32_CIS: Attagene CIS-FACTORIAL HepG2 Assay for M32 Transcription Factor (Internal Marker) (AID 2282949); details: HepG2 Attagene cis-factorial M32 reporter, mRNA; actives raise or lower the signal;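 note: background control marker of the multiplexed CIS panel rather than a real target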
Summary of the method: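 Fluorescent capillary electrophoresis peaks of HpaI-digested, FAM-labelled RT-PCR reporter products give the signal. Source: transiently transfected human liver HepG2 cells, 24 h after chemical dosing; bidirectional fitting against DMSO.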

[13] = ATG_M_06_CIS: Attagene CIS-FACTORIAL HepG2 Assay for M06 Transcription Factor (Internal Marker) (AID 2282950); details: HepG2 Attagene CIS-FACTORIAL M06 internal marker reporter; actives raise or lower the signal
Summary of the method: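 Measured 24 h post-dosing in transiently transfected HepG2 cells, this internal-marker endpoint reports reporter mRNA via RT-PCR with fluorescent primer extension and capillary electrophoresis. DMSO served as negative control and baseline for bidirectional fitting.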

[14] = target: Hypoxia-inducible factor 1-alpha (Homo sapiens) (UniProt Q16665); test: ATG_HIF1a_CIS: Attagene CIS-FACTORIAL HepG2 Assay for human Hypoxia Inducible Factor 1 (HIF1A) (AID 2282951); details: HepG2 Attagene cis-factorial HIF1a reporter transcription; actives raise or lower the signal
Summary of the method: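 After 24 h chemical exposure of reporter-transfected HepG2 cells, reporter cDNA was PCR-amplified, labelled by 6-FAM primer extension (2 min 95 C, 20 s 68 C, 10 min 72 C), HpaI-cut (2 h, 37 C) and analysed by CE.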

[15] = target: Hepatocyte nuclear factor 6 (Homo sapiens) (UniProt Q9UBC0); test: ATG_HNF6_CIS: Attagene CIS-FACTORIAL HepG2 Assay for human Hepatocyte Nuclear Factor 6 (HNF6) (AID 2282952); details: HepG2 Attagene cis-factorial HNF6 reporter transcription; actives raise or lower the signal
Summary of the method: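 Reporter mRNA induction or loss in HepG2 after 24 h exposure; transient cis-MRTU transfection; fragments quantified by capillary electrophoresis; bidirectional analysis, DMSO as negative control.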

[16] = target: Heat shock factor protein 1 (Homo sapiens) (UniProt Q00613); test: ATG_HSE_CIS: Attagene CIS-FACTORIAL HepG2 Assay for human Heat Shock Transcription Factor 1 (HSE) (AID 2282953); details: HepG2 HSE cis-reporter, Attagene RNA transcription; actives raise or lower the signal
Summary of the method: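 Reporter mRNA induction in HepG2 is measured 24 h after dosing, using transiently transfected multiplexed cis-regulated reporter units. Signal comes from capillary electrophoresis of labelled RT-PCR products, with DMSO as negative control.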

[17] = ATG_MRE_CIS: Attagene CIS-FACTORIAL HepG2 Assay for human Metal Responsive Element (MRE) (AID 2282954); details: HepG2 MRE cis-reporter transcription, Attagene multiplex; actives raise or lower the signal
Summary of the method: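 HepG2 cells transiently transfected with cis-element-driven reporter units; mRNA measured 24 h after dosing. Reporter transcripts quantified by RT-PCR, FAM labelling, HpaI digestion and capillary electrophoresis; bidirectional fit versus DMSO.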

[18] = target: Bile acid receptor (Homo sapiens) (UniProt Q96RI1); test: ATG_IR1_CIS: Attagene CIS-FACTORIAL HepG2 Assay for human Nuclear Receptor Subfamily 1 Group H Member 4 (NR1H4), IR1 submotif (AID 2282946); details: IR1 reporter transcription, actives raise or lower the signal
Summary of the method: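 HepG2 cells transiently transfected with multiple cis-promoter-driven reporter units to measure endogenous transcription factor activity; 24 h exposure. Reporter mRNA read by RT-PCR, FAM labelling, HpaI digestion and capillary electrophoresis. Bidirectional fit versus DMSO.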

[19] = ATG_GRE_CIS: Attagene CIS-FACTORIAL HepG2 Assay for human Glucocorticoid Response Elements (GRE) (AID 2282947); details: HepG2 GRE cis-reporter, Attagene multiplex mRNA; actives raise or lower the signal
Summary of the method: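 Transiently transfected HepG2 cells carrying GRE cis-reporter units (endogenous TF activity) dosed 24 h; reporter mRNA quantified by RT-PCR, 6-FAM labelling, HpaI digestion and capillary electrophoresis. Bidirectional fit versus DMSO baseline.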

[20] = ATG_ERE_CIS: Attagene CIS-FACTORIAL HepG2 Assay for Estrogen Response Element (ERE) (AID 2282940); details: HepG2 ERE cis-reporter, Attagene RNA transcript; actives raise or lower the signal
Summary of the method: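 After a 24 h chemical treatment, RNA from reporter-transfected HepG2 cells is reverse-transcribed, PCR-amplified and fluorescently labelled. Fragments separated by capillary electrophoresis give reporter signal; DMSO serves as negative control.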

Measured: AC50

Hypoxia-inducible factor 1-alpha (Homo sapiens), sequence (Q16665 whole entry, looked up): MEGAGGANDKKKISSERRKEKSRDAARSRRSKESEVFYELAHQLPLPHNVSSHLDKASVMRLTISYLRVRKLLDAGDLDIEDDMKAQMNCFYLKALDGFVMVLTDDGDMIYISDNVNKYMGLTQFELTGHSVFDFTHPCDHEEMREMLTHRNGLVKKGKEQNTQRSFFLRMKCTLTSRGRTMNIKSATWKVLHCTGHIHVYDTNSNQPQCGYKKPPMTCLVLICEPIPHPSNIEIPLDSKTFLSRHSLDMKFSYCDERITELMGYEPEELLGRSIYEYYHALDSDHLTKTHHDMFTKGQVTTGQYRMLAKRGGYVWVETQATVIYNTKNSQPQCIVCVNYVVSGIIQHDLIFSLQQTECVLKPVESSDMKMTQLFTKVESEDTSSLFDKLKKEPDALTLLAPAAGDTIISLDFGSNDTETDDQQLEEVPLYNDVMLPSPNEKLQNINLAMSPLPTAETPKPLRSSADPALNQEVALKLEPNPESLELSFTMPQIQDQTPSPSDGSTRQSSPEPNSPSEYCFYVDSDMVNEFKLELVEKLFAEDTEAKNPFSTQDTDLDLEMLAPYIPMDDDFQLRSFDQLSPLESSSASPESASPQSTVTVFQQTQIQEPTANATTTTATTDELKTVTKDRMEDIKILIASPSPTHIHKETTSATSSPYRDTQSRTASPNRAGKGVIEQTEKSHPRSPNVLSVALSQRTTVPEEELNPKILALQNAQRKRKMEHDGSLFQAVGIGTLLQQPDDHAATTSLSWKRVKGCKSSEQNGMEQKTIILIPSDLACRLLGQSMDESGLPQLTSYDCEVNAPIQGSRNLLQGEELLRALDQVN
Transcription factor E2F1 (Homo sapiens), sequence (Q01094 whole entry, looked up): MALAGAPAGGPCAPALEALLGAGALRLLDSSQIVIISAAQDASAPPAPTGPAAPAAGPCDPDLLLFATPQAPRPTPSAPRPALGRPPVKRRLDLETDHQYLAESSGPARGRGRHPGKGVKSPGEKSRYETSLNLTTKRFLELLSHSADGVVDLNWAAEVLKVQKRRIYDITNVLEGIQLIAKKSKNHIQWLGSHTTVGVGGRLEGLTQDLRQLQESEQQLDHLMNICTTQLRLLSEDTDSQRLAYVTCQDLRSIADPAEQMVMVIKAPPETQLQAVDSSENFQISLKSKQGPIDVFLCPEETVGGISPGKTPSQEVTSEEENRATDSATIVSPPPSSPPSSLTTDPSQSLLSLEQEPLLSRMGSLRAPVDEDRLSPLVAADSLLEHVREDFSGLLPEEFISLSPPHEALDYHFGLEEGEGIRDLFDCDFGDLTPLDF
Heat shock factor protein 1 (Homo sapiens), sequence (Q00613 whole entry, looked up): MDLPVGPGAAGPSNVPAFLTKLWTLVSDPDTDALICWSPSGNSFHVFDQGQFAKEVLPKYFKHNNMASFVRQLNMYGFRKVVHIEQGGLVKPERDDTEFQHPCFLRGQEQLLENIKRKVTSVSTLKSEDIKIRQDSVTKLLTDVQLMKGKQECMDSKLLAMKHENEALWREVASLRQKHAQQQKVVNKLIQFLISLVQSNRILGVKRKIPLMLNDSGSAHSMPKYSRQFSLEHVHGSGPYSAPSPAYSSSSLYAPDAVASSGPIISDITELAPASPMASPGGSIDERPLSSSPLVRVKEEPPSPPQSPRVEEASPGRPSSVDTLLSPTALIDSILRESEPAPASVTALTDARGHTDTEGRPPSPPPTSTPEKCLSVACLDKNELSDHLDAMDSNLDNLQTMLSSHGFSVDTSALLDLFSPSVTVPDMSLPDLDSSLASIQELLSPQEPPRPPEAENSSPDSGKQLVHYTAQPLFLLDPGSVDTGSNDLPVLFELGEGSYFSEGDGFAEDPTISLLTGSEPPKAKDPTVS
Hepatocyte nuclear factor 6 (Homo sapiens), sequence (Q9UBC0 whole entry, looked up, the tested form may be a part): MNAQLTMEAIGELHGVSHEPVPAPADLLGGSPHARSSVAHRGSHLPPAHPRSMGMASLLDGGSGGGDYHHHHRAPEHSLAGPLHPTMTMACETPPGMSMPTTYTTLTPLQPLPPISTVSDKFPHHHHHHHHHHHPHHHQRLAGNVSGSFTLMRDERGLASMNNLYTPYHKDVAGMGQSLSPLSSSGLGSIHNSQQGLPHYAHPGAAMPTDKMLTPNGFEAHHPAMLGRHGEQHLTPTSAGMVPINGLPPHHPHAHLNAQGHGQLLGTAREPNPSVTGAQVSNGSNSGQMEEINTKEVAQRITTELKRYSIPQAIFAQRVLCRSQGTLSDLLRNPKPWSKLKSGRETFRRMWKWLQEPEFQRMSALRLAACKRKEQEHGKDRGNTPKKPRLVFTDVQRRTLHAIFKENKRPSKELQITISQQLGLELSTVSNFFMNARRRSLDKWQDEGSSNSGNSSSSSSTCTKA
Hepatocyte nuclear factor 3-beta (Homo sapiens), sequence (Q9Y261 whole entry, looked up): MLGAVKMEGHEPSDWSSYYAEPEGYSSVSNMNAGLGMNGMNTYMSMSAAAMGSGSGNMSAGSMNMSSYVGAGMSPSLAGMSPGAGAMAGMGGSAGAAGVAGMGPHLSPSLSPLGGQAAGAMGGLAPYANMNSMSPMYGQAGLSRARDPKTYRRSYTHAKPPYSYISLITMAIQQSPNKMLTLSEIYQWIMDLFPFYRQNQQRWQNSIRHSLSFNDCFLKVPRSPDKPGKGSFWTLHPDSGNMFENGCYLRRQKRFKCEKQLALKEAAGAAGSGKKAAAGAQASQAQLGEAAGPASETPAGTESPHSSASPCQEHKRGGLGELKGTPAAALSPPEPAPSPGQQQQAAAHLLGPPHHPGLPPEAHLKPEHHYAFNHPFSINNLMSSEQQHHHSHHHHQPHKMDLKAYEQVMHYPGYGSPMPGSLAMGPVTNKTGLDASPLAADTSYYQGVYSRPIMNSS
Bile acid receptor (Homo sapiens), sequence (Q96RI1 whole entry, looked up): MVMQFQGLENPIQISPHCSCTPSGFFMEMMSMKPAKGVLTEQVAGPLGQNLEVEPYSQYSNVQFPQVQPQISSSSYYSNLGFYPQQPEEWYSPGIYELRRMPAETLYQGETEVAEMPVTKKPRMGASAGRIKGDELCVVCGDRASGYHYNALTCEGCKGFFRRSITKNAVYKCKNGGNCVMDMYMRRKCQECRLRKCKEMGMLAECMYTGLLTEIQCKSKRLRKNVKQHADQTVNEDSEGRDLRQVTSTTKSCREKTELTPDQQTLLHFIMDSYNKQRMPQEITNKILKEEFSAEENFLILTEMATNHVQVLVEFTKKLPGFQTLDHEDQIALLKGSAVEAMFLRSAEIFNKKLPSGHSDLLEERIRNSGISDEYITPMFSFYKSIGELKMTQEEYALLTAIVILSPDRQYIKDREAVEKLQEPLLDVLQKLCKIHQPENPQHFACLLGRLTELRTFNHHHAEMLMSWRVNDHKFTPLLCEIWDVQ

CCNc1nc(N)nc(Cl)n1
not listed: [18] | [19] | [20]
inactive: all other assays above

Oc1ccc(C(c2ccc(O)cc2)C(Cl)(Cl)Cl)cc1
not listed: [20]
inactive: all other assays above

CC(C)(C)[C@@H](O)[C@@H](Cc1ccc(Cl)cc1)n1cncn1
active: [4] 26.1 µM | [6] 68.5 µM | [8] 12.6 µM | [18] 41.3 µM | [19] 90.9 µM
not listed: [20]
inactive: all other assays above

CCCCOCCOCCOCc1cc2c(cc1CCC)OCO2
active: [1] 58.4 µM
not listed: [19] | [20]
inactive: all other assays above

CCCCC(CC)COC(=O)c1ccccc1C(=O)O (stereo unspecified)
not listed: [18] | [20]
inactive: all other assays above

CCC(C)OC(=O)N1CCCCC1CCO (stereo unspecified)
not listed: [19] | [20]
inactive: all other assays above

CCCOC(=O)NCCCN(C)C
not listed: [16] | [18] | [19] | [20]
inactive: all other assays above

S=C([S-])NCCNC(=S)[S-].[Mn+2]
not listed: [18] | [20]
inactive: all other assays above

CCCCCCC(C)OC(=O)COc1nc(F)c(Cl)c(N)c1Cl (stereo unspecified)
not listed: [18] | [19] | [20]
inactive: all other assays above

c1ccc(Nc2ccccc2)cc1
active: [14] 100 µM
inactive: [1] | [2] | [3] | [4] | [5] | [6] | [7] | [8] | [9] | [10] | [11] | [12] | [13] | [14] | [15] | [16] | [17]

COC(=O)CSc1cc(N=c2sc(=O)n3n2CCCC3)c(F)cc1Cl
not listed: [20]
inactive: all other assays above

COCCO
not listed: [18]
inactive: all other assays above
